HT1080 IDH1KD tx – qHTS for induction of synthetic lethality in tumor cells producing 2HG: qHTS for the HT-1080-IDH1KD cell line | HT-1080 IDH1 knockdown viability, ATP luminescence, 48 h | Potency, µM (series often up to 46.1 µM), actives largely listed as cytotoxic | 360,000 tested, 2% active | AID 686971, 2013
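Luminescent ATP read-out (CellTiter-Glo, 10 min at room temperature) after 48 h compound exposure at 37 °C gave viability of IDH1-knockdown HT-1080 cells. Activity was normalised to DMSO and cell-free wells, then fitted as concentration-response curves.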
TDP1 cell noCPT – qHTS for Inhibitors of human tyrosyl-DNA phosphodiesterase 1 (TDP1): qHTS in cells in absence of CPT | 420,000 tested, 15% active | DT40 Tdp1-/- hTDP1 cells, no CPT, ATP luminescence, 48 h | Potency, µM (titrated, usually from 46.2 µM), most hits filed as inhibitors | AID 686978, 2013; also: nearly all actives have a fitted effect of over 55% in size
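Camptothecin absent (DMSO only). Human TDP1-complemented DT40 knockout cells, 400 cells/well, 37 °C for minimum 48 hr; ATP measured via CellTiter-Glo, 30 min dark incubation, luminescence.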
IL-1B inflam inh – qHTS for Inhibitors of Inflammasome Signaling: IL-1-beta AlphaLISA Primary Screen. THP-1 LPS/ATP IL-1B secretion, AlphaLISA, 16 h; stronger effect = lower value. activity change, % at 57.5 µM. 360,000 tested, 4.7% active. AID 743279, 2014; in the data active = activity change below about -50%; inconclusive = mostly about -30% to -49%
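Secreted IL-1B measured by AlphaLISA bead assay after 16 h compound exposure of THP-1 cells; compounds (final up to 57.5 uM) added 1 h before LPS (250 ng/mL) and ATP (1.25 mM) stimulation; lower signal means less secretion.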
HT1080NT lethal – qHTS for induction of synthetic lethality in tumor cells producing 2HG: qHTS for the HT-1080-NT fibrosarcoma cell line; HT-1080-NT fibrosarcoma viability, CellTiter-Glo ATP luminescence, 48 h; 360,000 tested, 1.6% active; AID 686970, 2013; Potency, µM (highest dose often 46.1 µM), usual class: cytotoxic;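 also: NT is the 2HG producing partner of a matched IDH1 knockdown line; nearly all actives have a fitted effect of over 55% in size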
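A 48-hour cytotoxicity screen used HT-1080-NT cells plated 2 hours before compound delivery. ATP-based CellTiter-Glo luminescence measured viability, normalized to DMSO and no-cell controls.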
TDP1 cell CPT – qHTS for Inhibitors of human tyrosyl-DNA phosphodiesterase 1 (TDP1): qHTS in cells in presence of CPT | chicken DT40 Tdp1-/-;hTDP1 cells + 20 nM CPT, ATP luminescence, 48 h | Potency, µM (series often up to 46.2 µM), actives largely listed as inhibitors | 420,000 tested, 12% active; also: nearly all actives have a fitted effect of over 55% in size
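Chicken DT40 Tdp1-/- cells stably complemented with human TDP1 were seeded at 400 cells/well in medium containing 20 nM camptothecin, exposed to pin-transferred compounds, and grown at 37 °C for at least 48 hr. Viability was read as ATP luminescence.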
ELG1 repair inh – qHTS screen for small molecules that inhibit ELG1-dependent DNA repair in human embryonic kidney (HEK293T) cells expressing luciferase-tagged ELG1; HEK293T ELG1-luciferase reporter, luminescence, 16 h; DNA damage induced by 5-fluorouridine; 330,000 tested, 2.3% active; Potency, µM (titrated, usually from 46.1 µM), actives largely listed as inhibitors; also: nearly all actives have a fitted effect of over 55% in size
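Step one: seed 2,000 cells per well. Step two: pin-transfer compound or DMSO alongside 5-fluorouridine. Step three: incubate 16 hr, 37 °C, 5% CO2. Step four: add ONE-Glo, wait 30 min, read luminescence.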
Hits are given with their value; i = inactive; ? = inconclusive; nt = not tested or not shown; [ ] = dose if it differs, or a comment. In the library only some 19% were active in any assay of this set; here they are far more common. Unless noted, calls follow the shape of the dose curve; as a rule, active = well fitted curve in the direction sought with a large enough effect; inconclusive = small, poorly fitted or top-dose-only effect, or another doubt; inactive = no such curve, though single readings can be large; an effect the other way counts as inactive or inconclusive.

SMILES	HT1080 IDH1KD tx	TDP1 cell noCPT	IL-1B inflam inh	HT1080NT lethal	TDP1 cell CPT	ELG1 repair inh
CC(C)(C)C(=O)OCc1ccc(C2=CC(=O)CC(C)(C)C2=O)cc1	i	?	i	i	i	nt
COc1cccc(C2C3=C(N=c4s/c(=C\c5cccc(O)c5)c(=O)n42)c2ccccc2CC3)c1OC (centres undefined)	?	?	-57	i	i	?
CCN(CC)C(=O)[C@H]1CC(CC(=O)NCc2ccc(OC)c(OC)c2)C(=O)N2CCc3c([nH]c4ccccc34)[C@]12C (some centres undefined)	i	?	i	i	?	i
Cc1cc(NC(=O)COC(=O)CCNS(=O)(=O)c2c(Cl)cccc2Cl)no1	i	i	i	i	i	i
COC(=O)c1ccc(NC(=O)c2cn(-c3ccccc3)nc2-c2ccncc2)cc1	i	?	i	i	?	?
Cc1cccc(C)c1NC(=S)N(CCCN1CCOCC1)Cc1cccnc1	?	i	i	i	i	i
COc1cc2nc(Cl)nc(NC3CCN(C)CC3)c2cc1OC	i	?	nt	i	11µM	nt
CC1CCCCC12NC(=O)N(CC(=O)N1CCN(Cc3ccc(C#N)cc3)CC1)C2=O (centres undefined)	i	7.31µM	i	i	16.4µM	i
COCCn1c(=NC(=O)CCS(=O)(=O)c2ccccc2)sc2ccccc21	i	16.4µM	i	i	20.6µM	nt
CC(C)(C)c1ccccc1OCC(=O)Nc1ccccc1C(=O)NCc1cccnc1	?	16µM	-90	?	?	?
O=S(=O)(c1ccc(SCc2ccccc2)nc1)N1CCCCC1	i	i	i	i	i	i
O=C1CC(/C=C/c2ccccn2)=Nc2ccccc2N1	i	15µM	-75	i	?	?
COc1ccc(NC(=O)c2ccc(-c3nc(CSc4ccccc4)c(C)o3)cc2)c(OC)c1	nt	i	nt	nt	i	nt
CC(OC(=O)c1ccccc1OCCOc1ccccc1)C(=O)Nc1ccc(Br)cc1 (centres undefined)	nt	i	nt	nt	i	nt
C[C@H]1CCCCO[C@H](CN(C)CC2CCCCC2)[C@@H](C)CN([C@@H](C)CO)C(=O)c2cc(NS(=O)(=O)c3ccccc3)ccc2O1	?	i	?	?	?	nt
O=S1(=O)CC(N2CCCC2)CN1Cc1cn(Cc2ccc(F)cc2)nn1 (centres undefined)	i	i	i	i	i	nt
O=C(/C=C/c1ccc(Cl)cc1)N1CCN(c2ccc([N+](=O)[O-])c(N3CCOCC3)c2)CC1	i	?	i	i	?	18.4µM
O=C(/C=C\c1ccco1)Nc1nc(-c2ccccc2)cs1	i	i	i	i	i	?
Cc1nnc(NC(=O)CSc2nc(CC(C)C)nc3c2c(=O)n(C)c(=O)n3C)s1	i	10.3µM	i	i	16.4µM	i
O=C(NCCc1ccc(F)cc1)C(=O)NCC1CCCN1S(=O)(=O)c1ccccc1 (centres undefined)	?	8.2µM	-79.7	i	10.3µM	?
O=C(NCC1CCCCC1)c1ccc2nc([C@@H]3O[C@H](CO)[C@H](O)[C@H](O)[C@H]3O)[nH]c2c1	i	i	i	i	i	nt
O=C(Cn1cc(S(=O)(=O)Cc2cccc(Cl)c2)c2ccccc21)Nc1ccccc1C(F)(F)F	nt	?	nt	nt	13µM	nt

Screening results from PubChem BioAssay.
